CtBP-E1A inh = inhibitors of CtBP/E1A interaction; activity change, % (concentration not given with the values); AlphaScreen GST-E1A/His-CtBP binding, 1536-well; stronger effect = lower value; hit rate 0.49% among 340,000; in the data active = activity change below about -65%; inconclusive = mostly about -30% to -63%; note: % is set by controls: 0 for no effect and ±100 for the full control effect
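Protein mix (5X: 125 nM each GST-E1A, His-CtBP) was incubated with pinned compound 2 h at 37 deg C in dark, in 50 mM Tris pH 8.0 buffer with 300 mM NaCl. Glutathione donor and nickel acceptor beads followed; AlphaScreen signal read after 1 h.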
Six1-Eya2 blk = Six1/Eya2 interaction inhibition | Q15475+O00167 | activity change, % (concentration not given with the values) | AlphaScreen GST-Six1/His-Eya2 binding, biochemical; stronger effect = lower value | hit rate 0.56% among 360,000; in the data active = activity change below about -65%; inconclusive = mostly about -30% to -63%; note: % is set by controls: 0 for no effect and ±100 for the full control effect
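GST-Six1 + His-Eya2 (5X stock: 250/500 nM); Tris pH 8.0, 300 mM NaCl, 0.05% BSA, 0.02% Tween 20; GSH donor/Ni acceptor beads; 1 h 37 °C dark; AlphaScreen readout.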
HP1b chromo inh = HP1-beta chromodomain-methylated histone interaction inhibition | AlphaScreen HP1-beta / biotin-H3K9me3 peptide binding | Potency, µM (titrated, usually from 114 µM), for the others: at the highest dose activity change, negative = inhibition, hits mostly inhibitors | hit rate 0.56% among 390,000 | P83916; note: potency is the fitted concentration of half-maximal effect; nearly all actives have a fitted effect of over 70% in size
Target sequence (P83916 whole entry, looked up): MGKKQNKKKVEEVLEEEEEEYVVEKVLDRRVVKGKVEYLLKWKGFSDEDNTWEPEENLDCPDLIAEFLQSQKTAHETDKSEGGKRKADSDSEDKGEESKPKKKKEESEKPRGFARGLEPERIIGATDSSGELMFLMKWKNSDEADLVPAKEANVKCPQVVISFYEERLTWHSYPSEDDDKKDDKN
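AlphaScreen: HP1-beta (50 nM) preformed 30 min with biotin-H3(1-18)K9me3 peptide (50 nM) in PBS pH 7.4, 0.01% Tween-20. Compound added for 30 min at RT, then streptavidin donor/nickel chelate acceptor beads (10 ug/mL) for 30 min.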
BAZ2B block = inhibitors of human BAZ2B bromodomain. Q9UIF8. AlphaScreen BAZ2B-H3K14Ac peptide displacement. Potency, µM (series often up to 114 µM), for the others: at the top dose activity change, negative = inhibition, usual class: inhibitors. hit rate 4.4% among 360,000. AID 504333; note: potency is the fitted concentration of half-maximal effect; % is set by controls: 0 for no effect and ±100 for the full control effect; nearly all actives have a fitted effect of over 60% in size
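AlphaScreen luminescence quantifies BAZ2B engagement of H3K14Ac peptide; the protein and biotinylated peptide are both at 50 nM final, buffer PBS pH 7.4 with 0.01% Tween-20, all steps at room temperature.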
G9a block = G9a (human) methyltransferase inhibition | G9a H3K9 monomethylation, AlphaScreen, 2 h | Potency, µM (top dose mostly 102 µM), for inactives: top-dose activity, negative = inhibition, usual class: inhibitors | hit rate 8.8% among 350,000; note: potency is the fitted concentration of half-maximal effect; % is set by controls: 0 for no effect and ±100 for the full control effect; nearly all actives have a fitted effect of over 75% in size
Target sequence (Q96KQ7 913-1193 limits assumed): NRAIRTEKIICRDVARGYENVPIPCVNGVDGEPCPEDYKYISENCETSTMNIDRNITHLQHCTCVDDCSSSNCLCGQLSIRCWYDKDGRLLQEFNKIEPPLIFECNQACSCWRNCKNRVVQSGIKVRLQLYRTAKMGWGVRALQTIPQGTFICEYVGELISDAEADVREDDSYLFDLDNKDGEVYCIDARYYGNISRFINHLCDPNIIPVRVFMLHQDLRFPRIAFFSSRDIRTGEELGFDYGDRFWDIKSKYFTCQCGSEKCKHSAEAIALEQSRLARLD
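Methyltransferase reactions run at room temperature for 2 h (20 nM enzyme, 500 nM biotin-H3K9 peptide, 20 uM SAM) after a 15 min compound preincubation; product detected by AlphaScreen beads and anti-H3K9me1 antibody.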
JMJD2A Tudor inh = blocks the human JMJD2A Tudor domain. Potency, µM (highest dose often 114 µM), without a hit: at the top dose activity change, negative = inhibition, most hits filed as inhibitors. AlphaScreen JMJD2A-Tudor / H3K4me3 peptide binding. hit rate 4.4% among 390,000. AID 504339; note: potency is the fitted concentration of half-maximal effect; % is set by controls: 0 for no effect and ±100 for the full control effect; nearly all actives have a fitted effect of over 50% in size
The depositor's hits bear a star; ? = inconclusive; · = not tested or not shown; ! = a repeat was not active; [ ] = remark or other dose. Hits are enriched below; roughly 10% of the tested compounds scored in any of these assays. Unless noted, calls come from the whole dose curve; as a rule, active = well fitted inhibition curve with a large enough effect; inconclusive = small, poorly fitted or top-dose-only effect; inactive = no such curve, though single readings can be large or run the other way.

SMILES | CtBP-E1A inh | Six1-Eya2 blk | HP1b chromo inh | BAZ2B block | G9a block | JMJD2A Tudor inh
CCCCN1C(=O)C(O)=C(C(C)=O)C1c1ccc(OC)cc1OC (stereo unspecified) | -9 | 6 | 4% | 50µM* | ? | 50µM*
COc1ccccc1OCC(=O)NCC1CCCN(Cc2cnn(C(C)C)c2)C1 (stereo unspecified) | 5 | 4 | 5% | 2% | · | -18%
COc1ccc(N=c2cc(-c3ccc(OC)cc3)oc3ccccc23)cc1 | -1 | ? | -63% | 28µM* | 14µM* | 40µM*
CCCn1c(=O)c(C#N)cn(C2CC2)c1=O | -2 | 3 | 5% | -1% | -13%[59 µM] | -1%
Cc1ccc(C(=O)NNC(=S)NC(=O)COc2ccccc2)cc1 | -11 | -11 | -24% | 11% | 1.3µM* | 13µM*
CC1CC2(CC(CN(C3CCCCC3)C3CCCCC3)OC2=O)C(=O)O1 (stereo unspecified) | 0 | -7 | · | · | · | ·
Cc1ccc(CNC(=O)c2ccc(NC(=O)N3CCSc4ncccc43)cc2)cc1 | · | · | 56% | -1% | -6%[59 µM] | -15%
Nc1nc(=S)c2ncn(C3OC(CO)C(O)C3O)c2[nH]1 (stereo unspecified) | ? | ? | ? | 45µM* | 2µM* | 7.9µM*
Oc1ccc(C(=S)N2CCN(c3cccc(Cl)c3)CC2)cc1 | -10 | -25 | ? | 40µM* | 5µM* | 56µM*
Cc1ccc(S(=O)(=O)Nc2ccsc2C#N)cc1 | -28 | 0 | 35% | ? | 40µM* | -5%
CCOC(=O)C1CCN(C2=C(NS(=O)(=O)c3ccc(Cl)cc3)C(=O)c3ccccc3C2=O)CC1 | -81* | ? | ? | 8.9µM* | 4.5µM* | 11µM*
COC(=O)c1ccc(CNC(=O)CSc2nc3ccccc3[nH]2)cc1 | -6 | -5 | 20% | -2% | 40µM* | 2%
COc1ccc2c(c1)CC(C(=O)NCCN1CCN(c3cccc(C)c3C)CC1)CO2 (stereo unspecified) | · | · | 10%[57 µM] | -20% | 0%[59 µM] | -14%
Cc1cc([N+](=O)[O-])nn1CC(=O)N/N=C/c1ccccc1O | ? | -92* | 26% | -30% | 51% | -32%
CCN(C(=S)NC(=O)C1CCCC1)C1CCCCC1 | 0 | 12 | 33% | -18% | -45% | -9%
CC1CCCCC1NC(=O)CSc1ccsc1[N+](=O)[O-] (stereo unspecified) | -1 | -6 | 16% | -27% | -28% | -17%
Cc1ccc(OCC(=O)Nc2cc(NC(=O)COc3ccc(C)cc3)cc(C(=O)O)c2)cc1 | 0 | -6 | 15% | -2% | ? | -6%
COC(=O)CCN1CCN(S(=O)(=O)c2ccc3c(c2)OCCO3)CC1 | · | -1 | 38% | 7% | 29%[2.33 µM] | 0%
COC(=O)c1c[nH]n2c(=O)cc(CCl)nc12 | -4 | -5 | 24% | ? | 19%[59 µM] | 79µM*
Cc1cc(C)c2cc(C(c3nnnn3C3CCCC3)N3CCOCC3)c(=O)[nH]c2c1 (stereo unspecified) | 6 | 4 | 28% | 11% | -28%[59 µM] | 3%
O=C(Cn1ncc2c3ccccc3n(Cc3ccccc3F)c2c1=O)N1CCCCCC1 | · | · | 22% | -14% | 11%[59 µM] | -13%
Cc1cc2oc(=O)cc(CN3CCc4ccccc43)c2cc1Cl | -10 | -12 | 21% | -30% | -37%[59 µM] | -24%
N#Cc1nc(-c2cccs2)oc1NCc1ccco1 | -5 | -10 | -19% | ? | -33%[59 µM] | ?
Nc1sc(-c2ccccc2)cc1C(=O)O | · | · | · | ? | -45% | ·
COCCn1nnnc1C(c1ccccc1)N1CCN(C(=O)c2ccco2)CC1 (stereo unspecified) | 5 | -4 | -5%[57 µM] | ? | ? | ?
SMILES | CtBP-E1A inh | Six1-Eya2 blk | HP1b chromo inh | BAZ2B block | G9a block | JMJD2A Tudor inh
CCCCn1nnnc1C1(C)CCC(=O)N1Cc1cccc(F)c1 (stereo unspecified) | 1 | 1 | · | · | · | ·
N=C1/C(=C\c2ccc(SCc3ccccc3)o2)C(=O)N=C2SC(CC(=O)N3CCOCC3)=NN12 | · | -6 | 6% | 45µM* | ? | ?
O=C(NCCCO)c1ccc2nc(-c3ccco3)c(-c3ccco3)nc2c1 | -16 | ? | ? | 50µM* | 7.1µM* | 50µM*
COc1ccc(C2CC(c3ccc(Br)cc3)=NN2C(=S)Nc2ccccc2)cc1 (stereo unspecified) | -16 | -19 | -22% | ? | 2µM* | -29%
COC(=O)c1cccc(-n2sc3ccccc3c2=O)c1 | -11 | -14 | -28% | 6.3µM* | 8%[0.501 µM] | 14µM*
COC(=O)c1ccccc1NC(=S)NC(=O)COc1ccccc1 | 6 | 3 | 8% | -2% | ? | -7%
CCn1c(Sc2nc(C)nc3scc(-c4cccs4)c23)n[nH]c1=O | -1 | -1 | 62% | -9% | 45µM* | -17%[57.1 µM]
COc1ccc(S(=O)(=O)N2CCCOC2CNC(=O)C(=O)NCCCn2ccnc2)cc1 (stereo unspecified) | 3 | 8 | 20% | 79µM* | 6% | -12%
Cc1cc(NC(=O)CN2CCc3ccccc3C2)nc2c1c(=O)oc1ccccc12 | -15 | 1 | 39% | -5% | 28µM* | -22%
Cc1ccc(NC(=O)CN2C(=O)N/C(=C/c3cccn3-c3ccc(C(=O)O)cc3)C2=O)cc1 | 12 | -74* | 2.8µM* | 4µM* | 8.9µM* | 3.2µM*
COc1ccc(NC(=O)CN(C)C(=O)/C=C/c2cn(-c3ccccc3)nc2-c2cccs2)cc1 | 1 | -14 | 10% | -27% | 21%[2.33 µM] | -23%
O=S(=O)(Nc1ccc(N2CCOCC2)cc1)c1ccc2ccccc2c1 | 3 | -10 | -23% | ? | 40µM* | ?
C#CCOCCOCCOCCNc1nc(N2CCOCC2)nc(N2CCN(C(=O)[C@H](CCCCN)n3cc([C@@H](N)CO)nn3)CC2)n1 | 0 | 0 | 17% | 50µM* | -30%[12.7 µM] | 79µM*
COc1ccc(CC(=O)Nc2ccc(N3CCCC3)c(C)c2)cc1 | -13 | 4 | ? | ? | 8.9µM* | ?
Cc1c(Cl)cccc1NS(=O)(=O)c1cc2c(cc1F)NC(=O)CC2 | · | · | · | · | · | -20%
COc1ccccc1NC(=O)c1ccc(CSc2ccccc2)o1 | -20 | 29 | 72% | 55% | 54% | 51%
Nc1c(C(=O)O)sc2nc(-c3ccccc3)c3c(c12)CCCC3 | · | 0 | 17% | -8% | 6.3µM* | -20%
CC(C)C1NC(=O)[C@H](CCCCN)NC(=O)[C@@H](Cc2c[nH]c3ccccc23)NC(=O)[C@H](Cc2ccc(O)cc2)NC(=O)[C@H](C)N(C)C(=O)[C@H](Cc2ccccc2)NC1=O (stereo partly specified) | · | · | · | · | 56%[12.7 µM] | ·

Screens deposited in PubChem BioAssay by National Center for Advancing Translational Sciences (NCATS).
